The labels stand for the following.
B1: Caulobacter ParB omega fusion; a variant is named by its letters at X, in order, B8GW30 (parent)
chain: MESVVVGEPGMSEGRRGLGRGLSALLGEVDAAPAQAPGEQLGGSREAPIEILQRNPDQPRRTFREEDLEDLSNSIREKGVLQPILVRPSPDTAGEYQIVAGERAWRAAQRAGLKTVPIMVRELDDLAVLEIGIIENVQRADLNVLEEALSYKVLMEKFERTQENIAQTIGKSXSHVANXMRLLXLPDEVQSYLVSGELTAXHARAIAAAADPVALAKQIIEGGLSVRETEALARKAPNLSAGKSKGGRPPRVKDTDTQALESDLSSVLGLDVSIDHRGSTGTLTITYATLEQLDDLCNRLTRGI

Whole data set: some 81,000 sequences, median “one-hybrid fitness for binding NBS DNA” near -0.1, cut for the highest 2% near 0.36. Shown is part of a subset that was picked to be rich in the highest values.

In this assay the parent is B1. The assay can be described thus: one-hybrid fitness for binding NBS DNA (the Noc-binding site; scaled: cognate 1, non-cognate 0); higher = stronger binding. The settings on record: with NBS DNA site. The method in brief: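 Caulobacter ParB libraries with four specificity codons randomised were screened by bacterial one-hybrid selection in the E. coli USO strain, using a HIS3 reporter whose site lies 19 bp from the promoter. Selection ran for 48 hours at 37°C on M9 lacking histidine, with 0.1 mM IPTG and 5 mM 3-AT. Plasmids were Illumina-sequenced before and after selection, three replicate libraries were pooled, and variants with under 10 reads were dropped. Fitness is the log change in each variant's read ratio to wild type, rescaled against the cognate and non-cognate sites.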
Take HSVS: the “one-hybrid fitness for binding NBS DNA” value is at most 0.2. With ARTM, the “one-hybrid fitness for binding NBS DNA” value is at most 0.2.

HHLA: the “one-hybrid fitness for binding NBS DNA” value was at most 0.2. The figure for QYMS is 0.314; for QYMH it is at most 0.2; for QTMD it is at most 0.2.

As for QTMT, the “one-hybrid fitness for binding NBS DNA” value was 0.551. Consider QYMP, for which the “one-hybrid fitness for binding NBS DNA” value is at most 0.2. The figure for QTMP is at most 0.2. Turning to QMMT, the “one-hybrid fitness for binding NBS DNA” value is 0.378. In the case of QYMY, the “one-hybrid fitness for binding NBS DNA” value worked out at 0.453. The figure for QYMT is 0.416; for QYMN it is at most 0.2.

As to QMMS, the “one-hybrid fitness for binding NBS DNA” value was found to be 0.333. For QMMF, the “one-hybrid fitness for binding NBS DNA” value was at most 0.2. As for CSAE, the figure is at most 0.2.

As for YFMR, the “one-hybrid fitness for binding NBS DNA” value was at most 0.2. The figure for TNFF is at most 0.2; for AHDA it is at most 0.2. As for FHFL, the figure is at most 0.2. The figure for CNVL is at most 0.2; for HYMT it is at most 0.2; for QLMT it is 0.34. Consider QAMT, for which the “one-hybrid fitness for binding NBS DNA” value was 0.346. In the case of QRMC, the “one-hybrid fitness for binding NBS DNA” value was 0.333.

For the variant QRMG, the “one-hybrid fitness for binding NBS DNA” value was determined as 0.329. The figure for QSMT is 0.368; for QCMT it is 0.477; for QIMT it is 0.219. On to QRMT, for which the “one-hybrid fitness for binding NBS DNA” value was 0.729. The figure for QKMY is 0.224. As for QKMN, the “one-hybrid fitness for binding NBS DNA” value was at most 0.2. The figure for QKMT is 0.424; for QPMT it is at most 0.2; for QLVV it is at most 0.2. The figure for KKDV is at most 0.2; for RLWA it is at most 0.2; for WGTT it is at most 0.2. The figure for PARD is at most 0.2; for RCAQ it is at most 0.2. For FSIR, the “one-hybrid fitness for binding NBS DNA” value was at most 0.2. The figure for RTAF is at most 0.2; for RTAQ it is at most 0.2. Consider RTAT, for which the “one-hybrid fitness for binding NBS DNA” value is 0.499. As for RTFT, the figure is 0.417; as for RTFH, at most 0.2; as for RTFP, at most 0.2.

For YRWR, the “one-hybrid fitness for binding NBS DNA” value is at most 0.2. The figure for QYAW is at most 0.2; for CWPD it is at most 0.2. As for IVKR, the figure is at most 0.2; as for TREN, at most 0.2. The figure for RVKT is 0.652; for RVVR it is 0.3; for RVKD it is at most 0.2. Consider RVKH, for which the “one-hybrid fitness for binding NBS DNA” value was 0.321. As for RVKR, the figure is 0.665; as for RVVT, 0.261; as for RVKN, 0.203. The figure for RVKS is 0.578. The figure for RVKP is at most 0.2; for DVAM it is at most 0.2. Take FLSS: the “one-hybrid fitness for binding NBS DNA” value is at most 0.2. Turning to SKYT, the “one-hybrid fitness for binding NBS DNA” value is at most 0.2. The figure for PHGE is at most 0.2. As for KVPL, the “one-hybrid fitness for binding NBS DNA” value was at most 0.2. As for QVKP, the figure is at most 0.2; as for QVKM, 0.229.

In the case of QVVY, the “one-hybrid fitness for binding NBS DNA” value was at most 0.2. The figure for QVKS is 0.49; for QVKY it is 0.383; for QVYY it is at most 0.2.

Take QVKH: the “one-hybrid fitness for binding NBS DNA” value is 0.38. As for QVKT, the figure is 0.564. As for QVKQ, the figure is 0.241.

With QVKD, the “one-hybrid fitness for binding NBS DNA” value is at most 0.2.

For QVVT, the “one-hybrid fitness for binding NBS DNA” value stood at 0.248.

In the case of QVKN, the “one-hybrid fitness for binding NBS DNA” value was at most 0.2. As for MVLL, the figure is at most 0.2. The figure for KYVG is at most 0.2. The figure for NCLS is at most 0.2; for FLLI it is at most 0.2; for SFTN it is at most 0.2. Consider QSWH, for which the “one-hybrid fitness for binding NBS DNA” value was at most 0.2.

With PPWR, the “one-hybrid fitness for binding NBS DNA” value was at most 0.2. As for RQTQ, the figure is at most 0.2; as for RQTR, 0.497. As for RQTT, the figure is 0.487; as for RQTP, at most 0.2. As for RQTD, the figure is at most 0.2.

In the case of RQTN, the “one-hybrid fitness for binding NBS DNA” value is at most 0.2. The figure for RQTS is 0.436; for RQTH it is at most 0.2; for RQTM it is at most 0.2.

As to KQNL, the “one-hybrid fitness for binding NBS DNA” value is at most 0.2.

Turning to SITL, the “one-hybrid fitness for binding NBS DNA” value is at most 0.2. The figure for CLCV is at most 0.2.
